Assay results published in PubChem BioAssay (NCI).
The panel holds about 79,000 compounds, 15% with a hit somewhere; the sample as a whole holds those more often. Active and inactive are the calls of the source. Cut-off read from the data, not from the text of the source: active = growth inhibition above about 70%; inactive = the rest.

Legend:
[1] = NCI Yeast Anticancer Drug Screen. Data for the rad52 strain (AID 147);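 note: 0% = growth of vehicle-treated control cultures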; settings: S. cerevisiae rad52 mutant growth inhibition, stronger effect = higher value
Procedure, shortened: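 DNA repair-defective yeast; compound exposure; growth scored against vehicle controls.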

[2] = NCI Yeast Anticancer Drug Screen. Data for the wt1 strain (AID 149);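 note: 0% = growth of vehicle-treated wt1 cultures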; settings: S. cerevisiae wt1 strain (SPY 50644) growth inhibition, stronger effect = higher value
Procedure, shortened: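 Yeast wt1 strain exposed to compounds; growth inhibition measured relative to vehicle-treated controls.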

[3] = NCI Yeast Anticancer Drug Screen. Data for the rad50EPP+ strain (AID 151);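 note: 0% = growth of vehicle-treated control cultures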; settings: S. cerevisiae rad50 mutant strain, stronger effect = higher value
Procedure, shortened: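 rad50EPP+ yeast treated with test compounds. Readout: growth vs vehicle control.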

[4] = NCI Yeast Anticancer Drug Screen. Data for the mgt1 strain (AID 153); settings: S. cerevisiae mgt1 mutant growth inhibition, stronger effect = higher value
Procedure, shortened: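 Growth inhibition relative to vehicle controls was scored for the mgt1 yeast strain after compound exposure.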

[5] = NCI Yeast Anticancer Drug Screen. Data for the rad50 strain (AID 155);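 note: 0% = growth of vehicle-only cultures of the same strain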; settings: S. cerevisiae rad50 strain growth inhibition, stronger effect = higher value
Procedure, shortened: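 Yeast carrying a defined DNA repair defect were exposed to test compounds, and growth was compared with vehicle-treated controls to give percent inhibition.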

[6] = NCI Yeast Anticancer Drug Screen. Data for the mec2-1 strain (AID 157); settings: S. cerevisiae mec2-1 strain, stronger effect = higher value
Procedure, shortened: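 Growth inhibition is read against vehicle-treated controls after compound exposure of the mec2-1 yeast strain, which is defective in DNA damage repair or cell cycle control.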

[7] = NCI Yeast Anticancer Drug Screen. Data for the rad14 strain (AID 159);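 note: 0% = growth of vehicle-treated control cultures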; settings: S. cerevisiae rad14 strain growth inhibition, stronger effect = higher value
Procedure, shortened: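 Yeast cells carrying a defined DNA-repair defect were exposed to compounds, and growth inhibition was calculated relative to vehicle-treated control cultures.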

[8] = NCI Yeast Anticancer Drug Screen. Data for the sgs1 mgt1 strain (AID 161);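 note: 0% = growth of cultures given vehicle only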; settings: S. cerevisiae sgs1 mgt1 strain, stronger effect = higher value
Procedure, shortened: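 Percent growth inhibition was derived by comparing compound-exposed mutant yeast with vehicle-exposed cultures. The strain carries alterations in DNA damage repair.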

[9] = NCI Yeast Anticancer Drug Screen. Data for the CLN2oe strain (AID 163);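 note: 0% = growth of vehicle-only control cultures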; settings: S. cerevisiae CLN2oe strain, stronger effect = higher value
Procedure, shortened: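 Compound-treated yeast; growth vs vehicle ctrl = % inhibition. Genetically altered strain (cell-cycle control).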

[10] = NCI Yeast Anticancer Drug Screen. Data for the cln2 rad14 strain (AID 165);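 note: 0% = growth equal to vehicle treated cultures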; settings: S. cerevisiae cln2 rad14 strain, stronger effect = higher value
Procedure, shortened: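 Growth inhibition, relative to vehicle-treated controls, is the read-out. The test organism is a yeast strain with defined genetic alterations, cln2 rad14.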

[11] = NCI Yeast Anticancer Drug Screen. Data for the bub3 strain (AID 167); settings: S. cerevisiae bub3 mutant strain, stronger effect = higher value
Procedure, shortened: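 Compounds were applied to a genetically altered yeast strain carrying a cell-cycle control defect. Growth inhibition was scored against vehicle-treated controls.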

[12] = NCI Yeast Anticancer Drug Screen. Data for the wt2 strain (AID 169);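 note: 0% = growth of vehicle-treated yeast cultures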; settings: S. cerevisiae wt2 strain growth inhibition, stronger effect = higher value
Procedure, shortened: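 Compound exposure of yeast; growth compared with vehicle controls; inhibition reported.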

[13] = NCI Yeast Anticancer Drug Screen. Data for the mlh1 strain (AID 171);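 note: 0% = growth of vehicle-treated control cultures of the same strain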; settings: S. cerevisiae mlh1 strain growth inhibition, stronger effect = higher value
Procedure, shortened: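 Compounds are applied to a genetically altered yeast strain, and its growth is compared with that of vehicle-treated cultures to give percent inhibition.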

[14] = NCI Yeast Anticancer Drug Screen. Data for the sgs1 strain (AID 173);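 note: 0% = growth of vehicle-only control cultures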; settings: S. cerevisiae sgs1 mutant, stronger effect = higher value
Procedure, shortened: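 Compounds applied to genetically altered yeast; growth compared with vehicle-treated cultures to give % inhibition.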

[15] = NCI Yeast Anticancer Drug Screen. Data for the mlh1 rad18 strain (AID 175); settings: S. cerevisiae mlh1 rad18 strain growth inhibition, stronger effect = higher value
Procedure, shortened: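 Cells of a genetically altered yeast strain, deficient in DNA damage repair, were treated with compound. Their growth was then compared with that of vehicle-treated cultures to give inhibition.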

[16] = NCI Yeast Anticancer Drug Screen. Data for the rad18 strain (AID 177); settings: S. cerevisiae rad18 mutant growth inhibition, stronger effect = higher value
Procedure, shortened: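 Compounds are applied to a repair-deficient yeast strain, and growth is compared with that of vehicle-treated cultures to give percent inhibition.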

[17] = at 5.0 µM (retest, dose inferred, filed as 0.5)
[18] = at 50.0 µM (retest, dose inferred, filed as 5.0)

Measured: growth inhibition

CC(=O)Nc1ccc2c(c1)-c1ccccc1C2=O
inactive: [1]; at 1.2 µM -1% | [1]; at 3.7 µM 1% | [1]; at 11.0 µM 10% | [2]; at 1.2 µM -2% | [2]; at 3.7 µM -1% | [2]; at 11.0 µM -48% | [2]; at 33.0 µM 6% | [2]; at 100.0 µM 45% | [3]; at 1.2 µM -2% | [3]; at 3.7 µM -4% | [3]; at 11.0 µM 2% | [3]; at 33.0 µM 25% | [4]; at 1.2 µM -5% | [4]; at 3.7 µM -4% | [4]; at 11.0 µM -5% | [4]; at 33.0 µM 1% | [5]; at 1.2 µM -2% | [5]; at 3.7 µM 19% | [5]; [17] 2% | [5]; at 11.0 µM 20% | [5]; at 33.0 µM 68% | [5]; [18] 54% | [5]; at 50.0 µM 67.8% | [6]; at 1.2 µM -1% | [6]; at 3.7 µM 2% | [6]; [17] 7% | [6]; at 11.0 µM 4% | [6]; at 33.0 µM 15% | [6]; [18] 15% | [6]; at 50.0 µM 6.9% | [7]; at 1.2 µM -4% | [7]; at 3.7 µM -6% | [7]; at 11.0 µM -3% | [7]; at 33.0 µM 10% | [8]; [17] -3% | [8]; [18] 6% | [8]; at 50.0 µM 2.4% | [9]; at 1.2 µM -6% | [9]; at 3.7 µM -8% | [9]; at 11.0 µM -8% | [9]; at 33.0 µM -9% | [9]; at 100.0 µM 13% | [10]; [17] -3% | [10]; [18] 11% | [10]; at 50.0 µM -39.4% | [11]; at 1.2 µM 0% | [11]; at 3.7 µM -3% | [11]; [17] -3% | [11]; at 11.0 µM -1% | [11]; at 33.0 µM 7% | [11]; [18] -4% | [11]; at 50.0 µM -20.4% | [11]; at 100.0 µM 66% | [12]; at 1.2 µM -4% | [12]; at 3.7 µM 4% | [12]; at 11.0 µM -6% | [12]; at 33.0 µM 1% | [12]; at 100.0 µM 62% | [13]; at 1.2 µM -2% | [13]; at 3.7 µM -2% | [13]; at 11.0 µM 1% | [13]; at 33.0 µM 13% | [14]; at 1.2 µM -5% | [14]; at 3.7 µM -8% | [14]; at 11.0 µM -9% | [14]; at 33.0 µM 8% | [15]; [17] 1% | [15]; [18] 20% | [15]; at 50.0 µM -1.15% | [16]; at 1.2 µM -3% | [16]; at 3.7 µM -5% | [16]; at 11.0 µM -3% | [16]; at 33.0 µM 14%
active: [1]; at 33.0 µM 70% | [1]; at 100.0 µM 95% | [3]; at 100.0 µM 78% | [4]; at 100.0 µM 76% | [5]; at 100.0 µM 95% | [6]; at 100.0 µM 70% | [7]; at 100.0 µM 82% | [13]; at 100.0 µM 82% | [14]; at 100.0 µM 81% | [16]; at 100.0 µM 89%

CN(C)[C@@H]1C(=O)C(C(N)=O)=C(O)[C@@]2(O)C(=O)C3=C(O)c4c(O)cccc4C[C@H]3C[C@@H]12
inactive: [1]; at 1.2 µM -5% | [1]; at 3.7 µM -10% | [1]; at 11.0 µM 17% | [2]; at 1.2 µM -1% | [2]; at 3.7 µM 2% | [2]; at 11.0 µM 30% | [3]; at 1.2 µM -9% | [3]; at 3.7 µM -8% | [3]; at 11.0 µM 14% | [3]; at 33.0 µM 10% | [3]; at 100.0 µM 9% | [4]; at 1.2 µM 0% | [4]; at 3.7 µM -5% | [4]; at 11.0 µM 21% | [5]; at 1.2 µM -19% | [5]; at 3.7 µM -25% | [5]; [17] 7% | [5]; at 11.0 µM 9% | [6]; at 1.2 µM -5% | [6]; at 3.7 µM -4% | [6]; at 11.0 µM 1% | [7]; at 1.2 µM 0% | [7]; at 3.7 µM -5% | [7]; at 11.0 µM 44% | [8]; [17] 23% | [9]; at 1.2 µM -7% | [9]; at 3.7 µM -15% | [9]; at 11.0 µM 27% | [10]; [17] 61% | [11]; at 1.2 µM -8% | [11]; at 3.7 µM -7% | [11]; at 11.0 µM 5% | [12]; at 1.2 µM 9% | [12]; at 3.7 µM 14% | [12]; at 11.0 µM 52% | [13]; at 1.2 µM -13% | [13]; at 3.7 µM -11% | [13]; at 11.0 µM 36% | [14]; at 1.2 µM -7% | [14]; at 3.7 µM -9% | [14]; at 11.0 µM 26% | [15]; [17] 38% | [16]; at 1.2 µM -7% | [16]; at 3.7 µM -8% | [16]; at 11.0 µM -2%
active: [1]; at 33.0 µM 97% | [1]; at 100.0 µM 98% | [2]; at 33.0 µM 95% | [2]; at 100.0 µM 99% | [4]; at 33.0 µM 97% | [4]; at 100.0 µM 99% | [5]; at 33.0 µM 95% | [5]; [18] 99% | [5]; at 50.0 µM 85.1% | [5]; at 100.0 µM 99% | [6]; [17] 87% | [6]; at 33.0 µM 97% | [6]; [18] 99% | [6]; at 50.0 µM 91% | [6]; at 100.0 µM 99% | [7]; at 33.0 µM 98% | [7]; at 100.0 µM 99% | [8]; [18] 99% | [8]; at 50.0 µM 91% | [9]; at 33.0 µM 98% | [9]; at 100.0 µM 99% | [10]; [18] 99% | [10]; at 50.0 µM 84.7% | [11]; [17] 97% | [11]; at 33.0 µM 97% | [11]; [18] 99% | [11]; at 50.0 µM 89% | [11]; at 100.0 µM 99% | [12]; at 33.0 µM 99% | [12]; at 100.0 µM 99% | [13]; at 33.0 µM 97% | [13]; at 100.0 µM 99% | [14]; at 33.0 µM 98% | [14]; at 100.0 µM 99% | [15]; [18] 99% | [15]; at 50.0 µM 89.8% | [16]; at 33.0 µM 95% | [16]; at 100.0 µM 99%
